Molecules are shown by their SMILES. A number with no mark means an inactive call. Activity calls are given as the source filed them. Calls follow the shape of the dose curve; as a rule, active = well fitted curve in the direction sought with a large enough effect in the repeat runs; inconclusive = weak or mixed curves; inactive = flat fitted curve, though single readings scatter.
% is scaled to controls: 0 for no effect and ±100 for the full control effect.

One assay can be described thus: qHTS assay to test for compound auto fluorescence at 535 nm (green) in HEK293 cell free culture (AID 720682). The conditions noted are these: cell-free medium, green autofluorescence 485/535 nm, hits give high values; series mostly up to 91.3 µM; activity change: at the top concentration. The procedure, abridged: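 Using fluorescein as calibrant, autofluorescence was quantified at 485/535 nm in cell-free DMEM containing 10% FBS after pintool addition of compound or vehicle.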
Turning to `CN(CC1(C)CCCO1)S(=O)(=O)c1ccc(Cl)c(S(N)(=O)=O)c1` (centres undefined), the “activity change” value was -0.0526% [at 46 µM].
`CCCCCOc1ccc(C2SC(=O)NC2=O)cc1OCC` (centres undefined): the “activity change” value is -0.0308% [at 46 µM].
With `CCCCNCCCC`, the “activity change” value is 0.0281%.
Consider `CC(C)c1ccccc1`, for which the “activity change” value is -0.0447% [at 95.7 µM].
For the compound `CC/C=C\CCOC(=O)C(C)C`, the “activity change” value was 0.0075%.
With `CCC1(C)NC(=O)NC1=O` (centres undefined), the “activity change” value was -0.019%.
`Cc1cc(S(=O)(=O)O)c(N)cc1Cl`: the “activity change” value was -0.0263%.
Turning to `COc1cc(N)c(Cl)cc1C(=O)NC1CCN(Cc2ccccc2)CC1`, the activity change is -0.0003% [at 18.6 µM].
As to `CCOC(=O)C1CC(=O)C(=C(O)C2CC2)C(=O)C1` (centres undefined), the “activity change” value is 0.0343%.
Still for that read-out and setting: the value for `O=S(=O)(O)C(F)(F)F` was -0.0358%.
Regarding `O=c1[nH]cnc2c1ncn2[C@@H]1O[C@H](CO)[C@@H](O)[C@H]1O`, the “activity change” value is 0.0074% [at 46 µM].
On to `Cc1cc(NS(=O)(=O)c2ccc(N)cc2)nc(C)n1`, for which the “activity change” value was -0.0112% [at 46 µM].
`CC(C)CCCCCCc1ccc(OCCOCCO)cc1`: the “activity change” value was 0.162% [at 95.7 µM].
Regarding `CC1(C)S[C@@H]2[C@H](NC(=O)C(C(=O)O)c3ccccc3)C(=O)N2[C@H]1C(=O)O` (some centres undefined), the “activity change” value is -0.0443% [at 46 µM].
With `CCCCCCCCOC(=O)CCCCCCCCC(=O)OCCCCCCCC`, the “activity change” value is 0.111%.
As for `O=C1C=CC(=O)O1`, the “activity change” value is 0.0951% [at 95.7 µM].

The next assay in a line: qHTS assay to test for compound auto fluorescence at 590 nm (red) in HEK293 cell free culture (AID 720683). The following applies: cell-free medium autofluorescence, Ex540/Em590 red; series mostly up to 91.3 µM; fluorescence, % of fluorescent control: at the top concentration. The method in brief:
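Tox21 10K library compounds were pinned into cell-free DMEM with 10% FBS and fluorescence was read at excitation 540 nm. Activity is expressed as Rose Bengal sodium equivalency.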
(In general: Quantitative high-throughput screening tests each substance at several concentrations.)
As to `CCCCNC(=S)NCCCC`, the “fluorescence, % of fluorescent control” value was -0.109%.
For the compound `CC(C)(C)c1cccc(O)c1`, the “fluorescence, % of fluorescent control” value is -0.321%.
Turning to `O=C1CCC(C2CCCCC2)CC1`, the “fluorescence, % of fluorescent control” value is -0.159%.
Turning to `COC(=O)c1ccc2cc(C(=O)OC)ccc2c1`, the fluorescence, % of fluorescent control is 0.0914% [at 18.6 µM].
`CCCc1c2oc(C(=O)O)cc(=O)c2cc2c(=O)cc(C(=O)O)n(CC)c12`: the “fluorescence, % of fluorescent control” value was -0.0723% [at 46 µM].
Turning to `CC(CNC1CCCCC1)OC(=O)c1ccccc1` (centres undefined), the fluorescence, % of fluorescent control is -0.008% [at 18.6 µM].
For `CC(C)OC(C)C`, the “fluorescence, % of fluorescent control” value is 0.0078% [at 95.7 µM].
In the case of `OCCN(CCO)c1ccccc1`, the “fluorescence, % of fluorescent control” value is 0.454%.
As to `O=C(C(Cl)Cl)N1CCOC12CCCCC2`, the “fluorescence, % of fluorescent control” value was -0.37%.
Same read-out and setting: as for `CCCCCCCCCC#N`, the figure is 0.0256%; as for `CCOC(=O)C(Br)c1ccccc1` (centres undefined), -0.275%; as for `C[C@@H](N)C(=O)O`, 0.0928% [at 46 µM].
Regarding `O=C1N(c2ccccc2)c2ccccc2C1(Cc1ccncc1)Cc1ccncc1`, the “fluorescence, % of fluorescent control” value was -0.468% [at 46 µM].
On to `Cc1ccsc1C(=CCCN1CCC[C@@H](C(=O)O)C1)c1sccc1C`, for which the “fluorescence, % of fluorescent control” value was -0.0338% [at 46 µM].
For `C=CCc1cc(OC)c(O)c(C(=O)NCCO)c1`, the “fluorescence, % of fluorescent control” value was 0.111% [at 46 µM].
Turning to `CCc1cc(Cl)c(OC)c(C(=O)NC[C@@H]2CCCN2CC)c1O`, the outcome was inactive.
Take `CCCCOc1cc(C(=O)NCCN(CC)CC)c2ccccc2n1`: the fluorescence, % of fluorescent control was -0.187% [at 18.6 µM].
On the same count and under the same terms, as for `CCC(=O)O[C@]1(C(=O)SCF)[C@H](C)C[C@H]2[C@@H]3C[C@H](F)C4=CC(=O)C=C[C@]4(C)[C@@]3(F)[C@@H](O)C[C@@]21C`, the figure is -0.193% [at 18.6 µM]; as for `NNS(=O)(=O)c1ccc(Oc2ccc(S(=O)(=O)NN)cc2)cc1`, 0.0519%.
On to `CN(CC1(C)CCCO1)S(=O)(=O)c1ccc(Cl)c(S(N)(=O)=O)c1` (centres undefined), for which the “fluorescence, % of fluorescent control” value was 0.0457% [at 46 µM].
Consider `CCCCCOc1ccc(C2SC(=O)NC2=O)cc1OCC` (centres undefined), for which the “fluorescence, % of fluorescent control” value was -0.945% [at 46 µM].
On to `CCCCNCCCC`, for which the “fluorescence, % of fluorescent control” value is 0.108%.
Consider `CC(C)c1ccccc1`, for which the “fluorescence, % of fluorescent control” value is 0.0165% [at 95.7 µM].
Turning to `CC/C=C\CCOC(=O)C(C)C`, the “fluorescence, % of fluorescent control” value is -0.059%.
The same measure, in the same setting: the value for `CCC1(C)NC(=O)NC1=O` (centres undefined) was 0.281%.
Take `Cc1cc(S(=O)(=O)O)c(N)cc1Cl`: the “fluorescence, % of fluorescent control” value was 0.0251%.
On to `COc1cc(N)c(Cl)cc1C(=O)NC1CCN(Cc2ccccc2)CC1`, for which the fluorescence, % of fluorescent control is 0.0929% [at 18.6 µM].
Consider `CCOC(=O)C1CC(=O)C(=C(O)C2CC2)C(=O)C1` (centres undefined), for which the “fluorescence, % of fluorescent control” value was -0.168%.
Regarding `O=S(=O)(O)C(F)(F)F`, the “fluorescence, % of fluorescent control” value is 0.0307%.
As for `O=c1[nH]cnc2c1ncn2[C@@H]1O[C@H](CO)[C@@H](O)[C@H]1O`, the “fluorescence, % of fluorescent control” value is -0.0794% [at 46 µM].
Regarding `CC(C)CCCCCCc1ccc(OCCOCCO)cc1`, the “fluorescence, % of fluorescent control” value is -0.123% [at 95.7 µM].
On to `CC1(C)S[C@@H]2[C@H](NC(=O)C(C(=O)O)c3ccccc3)C(=O)N2[C@H]1C(=O)O` (some centres undefined), for which the “fluorescence, % of fluorescent control” value was -0.268% [at 46 µM].
With `CCCCCCCCOC(=O)CCCCCCCCC(=O)OCCCCCCCC`, the “fluorescence, % of fluorescent control” value was 0.207%.

Another assay is described as follows: qHTS assay to test for compound auto fluorescence at 590 nm (red) in HepG2 cell free culture (AID 720684). The following applies: cell-free medium autofluorescence, red 540/590 nm; series mostly up to 91.3 µM; fluorescence, % of Rose Bengal: at the top concentration. The method in brief: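 Red fluorescence (540 nm excitation, 590 nm emission) was measured after compound transfer into cell-free MEM supplemented with 10% FBS. Values are equivalencies against Rose Bengal sodium.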
As to `COc1nc(C)nc(NC(=O)NS(=O)(=O)c2ccccc2OCCCl)n1`, the “fluorescence, % of Rose Bengal” value is 0.214%.
Still for that read-out and setting: as for `CC(C)(C)c1cccc(O)c1`, the figure is -0.184%; as for `O=C1CCC(C2CCCCC2)CC1`, 0.185%.
Regarding `COC(=O)c1ccc2cc(C(=O)OC)ccc2c1`, the fluorescence, % of Rose Bengal was 0.0402% [at 18.6 µM].
As for `CCCc1c2oc(C(=O)O)cc(=O)c2cc2c(=O)cc(C(=O)O)n(CC)c12`, the “fluorescence, % of Rose Bengal” value was -0.228% [at 46 µM].
Same read-out and setting: as for `CC(C)OC(C)C`, the figure is -0.114% [at 95.7 µM].
As to `OCCN(CCO)c1ccccc1`, the “fluorescence, % of Rose Bengal” value is 0.063%.
As to `O=C(C(Cl)Cl)N1CCOC12CCCCC2`, the “fluorescence, % of Rose Bengal” value is -0.348%.
For `CCCCCCCCCC#N`, the “fluorescence, % of Rose Bengal” value is 0.132%.
The same measure, in the same setting: as for `CCOC(=O)C(Br)c1ccccc1` (centres undefined), the figure is -0.176%; as for `C[C@@H](N)C(=O)O`, 0.0802% [at 46 µM].
`Cc1ccsc1C(=CCCN1CCC[C@@H](C(=O)O)C1)c1sccc1C`: the “fluorescence, % of Rose Bengal” value is 0.208% [at 46 µM].
The same measure, in the same setting: as for `C=CCc1cc(OC)c(O)c(C(=O)NCCO)c1`, the figure is 0.0276% [at 46 µM].
In the case of `CCc1cc(Cl)c(OC)c(C(=O)NC[C@@H]2CCCN2CC)c1O`, the outcome was inactive.
For the compound `CCCCOc1cc(C(=O)NCCN(CC)CC)c2ccccc2n1`, the fluorescence, % of Rose Bengal was 0.52% [at 18.6 µM].
For `NNS(=O)(=O)c1ccc(Oc2ccc(S(=O)(=O)NN)cc2)cc1`, the “fluorescence, % of Rose Bengal” value is -0.0296%.
In the case of `CN(CC1(C)CCCO1)S(=O)(=O)c1ccc(Cl)c(S(N)(=O)=O)c1` (centres undefined), the “fluorescence, % of Rose Bengal” value is 0.0904% [at 46 µM].
On the same count and under the same terms, as for `CCCCCOc1ccc(C2SC(=O)NC2=O)cc1OCC` (centres undefined), the figure is 0.396% [at 46 µM]; as for `CCCCNCCCC`, 0.0395%.
`CC(C)c1ccccc1`: the “fluorescence, % of Rose Bengal” value is 0.137% [at 95.7 µM].
In the case of `CC/C=C\CCOC(=O)C(C)C`, the “fluorescence, % of Rose Bengal” value is 0.041%.
For `CCC1(C)NC(=O)NC1=O` (centres undefined), the “fluorescence, % of Rose Bengal” value is 0.0667%.
Take `Cc1cc(S(=O)(=O)O)c(N)cc1Cl`: the “fluorescence, % of Rose Bengal” value was 0.0552%.
Still for that read-out and setting: as for `COc1cc(N)c(Cl)cc1C(=O)NC1CCN(Cc2ccccc2)CC1`, the figure is 0.723% [at 18.6 µM]; as for `CCOC(=O)C1CC(=O)C(=C(O)C2CC2)C(=O)C1` (centres undefined), -0.189%.
In the case of `O=c1[nH]cnc2c1ncn2[C@@H]1O[C@H](CO)[C@@H](O)[C@H]1O`, the “fluorescence, % of Rose Bengal” value is -0.159% [at 46 µM].
Turning to `Cc1cc(NS(=O)(=O)c2ccc(N)cc2)nc(C)n1`, the “fluorescence, % of Rose Bengal” value was -0.0654% [at 46 µM].
Take `CC(C)CCCCCCc1ccc(OCCOCCO)cc1`: the “fluorescence, % of Rose Bengal” value was -0.158% [at 95.7 µM].
The same measure, in the same setting: as for `CC1(C)S[C@@H]2[C@H](NC(=O)C(C(=O)O)c3ccccc3)C(=O)N2[C@H]1C(=O)O` (some centres undefined), the figure is -0.522% [at 46 µM].
Still for that read-out and setting: the value for `CCCCCCCCOC(=O)CCCCCCCCC(=O)OCCCCCCCC` was -0.142%.
